From PubChem BioAssay (EPA / NIEHS)
Active and inactive are the calls of the source. Rule for the calls: active = hit-call score of the fitted dose curve at least 0.9, where 1 is the maximum; inactive = score below 0.9.

Tests used:
[1] = target: Transcription factor E2F1 (Homo sapiens) (UniProt Q01094); experiment: ATG_E2F_CIS: Attagene CIS-FACTORIAL HepG2 Assay for human E2F Transcription Factor 1 (AID 2282935); details: HepG2 Attagene cis-reporter, E2F reporter RNA transcripts; actives raise or lower the signal
Method in brief: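 First, HepG2 cells were transfected with reporter transcription units. Next, they were dosed for 24 h. Then RNA was isolated, converted to cDNA, PCR-amplified, FAM-labeled, HpaI-digested and analyzed by capillary electrophoresis.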

[2] = ATG_E_Box_CIS: Attagene CIS-FACTORIAL HepG2 Assay for human Enhancer Box (E-box) (AID 2282936); details: HepG2 E-box cis-reporter transcription, actives raise or lower the signal
Method in brief: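 Endogenous transcription factor activity was sensed in human HepG2 liver cells through transfected cis-promoter reporter units. After 24 h of dosing, total RNA was reverse-transcribed and reporter cDNA resolved by capillary electrophoresis.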

[3] = ATG_M_61_CIS: Attagene CIS-FACTORIAL HepG2 Assay for M61 Transcription Factor (Internal Marker) (AID 2282937); details: HepG2 Attagene CIS-FACTORIAL M61 internal marker reporter; actives raise or lower the signal
Method in brief: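 Cells were transfected with reporter units under cis-regulatory promoters, treated with chemicals for 24 h, then lysed for RNA. Reporter transcripts were quantified by RT-PCR and capillary electrophoresis, and activity was fitted bidirectionally against DMSO.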

[4] = ATG_M_19_CIS: Attagene CIS-FACTORIAL HepG2 Assay for M19 Transcription Factor (Internal Marker) (AID 2282939); details: HepG2 Attagene CIS-FACTORIAL M19 internal marker reporter; actives raise or lower the signal
Method in brief: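 Transfect HepG2 with MRTU reporter library → dose chemical, 24 h → isolate total RNA, reverse-transcribe with oligo(dT) → PCR, 6-FAM label, HpaI cut (2 h, 37 C) → capillary electrophoresis. Bidirectional fit vs DMSO.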

[5] = ATG_ERE_CIS: Attagene CIS-FACTORIAL HepG2 Assay for Estrogen Response Element (ERE) (AID 2282940); details: HepG2 ERE cis-reporter, Attagene RNA transcript; actives raise or lower the signal
Method in brief: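 Transient MRTU transfection of human HepG2; cis-element promoters; 24 h dosing; total RNA → RT (oligo dT) → PCR → 6-FAM primer extension → HpaI digest → CE fluorescence. Bidirectional fit, DMSO baseline.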

[6] = ATG_Ets_CIS: Attagene CIS-FACTORIAL HepG2 Assay for human Erythroblast Transformation Specific (ETS) (AID 2282941); details: HepG2 ETS cis-reporter transcription, actives raise or lower the signal
Method in brief: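 Endogenous transcription factor activity read as reporter mRNA via RT-PCR and capillary electrophoresis, with gain or loss fitted bidirectionally against DMSO. Human HepG2 liver cells, transiently transfected CIS reporter constructs, 24 h exposure.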

[7] = target: Hepatocyte nuclear factor 3-beta (Homo sapiens) (UniProt Q9Y261); experiment: ATG_FoxA2_CIS: Attagene CIS-FACTORIAL HepG2 Assay for human Forkhead box A2 (FOXA2) (AID 2282942); details: HepG2 cis-reporter transcription factor activity, 24 h; actives raise or lower the signal
Method in brief: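 Endogenous transcription factor activity was read in HepG2 cells carrying transiently transfected cis-promoter reporter units. After 24 h dosing, reporter mRNA was quantified by RT-PCR and capillary electrophoresis, and values fitted bidirectionally versus DMSO.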

[8] = ATG_FoxO_CIS: Attagene CIS-FACTORIAL HepG2 Assay for human Forkhead box O (FoxO) (AID 2282943); details: HepG2 Attagene cis-reporter, FoxO element, mRNA; actives raise or lower the signal
Method in brief: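 Values reflect reporter mRNA induction or loss in HepG2 cells 24 h post-dosing, fitted bidirectionally with DMSO as negative control and baseline. Detection used RT-PCR and fluorescence capillary electrophoresis.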

[9] = ATG_GLI_CIS: Attagene CIS-FACTORIAL HepG2 Assay for human Zinc Finger Protein GLI1 (AID 2282945); details: HepG2, Attagene cis-factorial reporter mRNA, GLI element; actives raise or lower the signal
Method in brief: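 HepG2 cells transiently transfected with cis-promoter multiplexed reporter units report endogenous transcription factor activity. After 24 h chemical exposure, reporter mRNA was quantified by RT-PCR, 6-FAM labelling, HpaI digestion and capillary electrophoresis, with bidirectional fitting against DMSO.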

[10] = target: Bile acid receptor (Homo sapiens) (UniProt Q96RI1); experiment: ATG_IR1_CIS: Attagene CIS-FACTORIAL HepG2 Assay for human Nuclear Receptor Subfamily 1 Group H Member 4 (NR1H4), IR1 submotif (AID 2282946); details: IR1 reporter transcription, actives raise or lower the signal
Method in brief: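 Readout: reporter transcript levels by RT-PCR with fluorescent capillary electrophoresis, from HepG2 cells transiently transfected with multiplexed cis-regulated reporters and dosed 24 h. Gain- or loss-of-signal fitted versus DMSO negative control.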

[11] = ATG_GRE_CIS: Attagene CIS-FACTORIAL HepG2 Assay for human Glucocorticoid Response Elements (GRE) (AID 2282947); details: HepG2 GRE cis-reporter, Attagene multiplex mRNA; actives raise or lower the signal
Method in brief: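 Cells (HepG2) bearing transfected cis-promoter reporter transcription units were treated with chemical for 24 hours. Reporter mRNA was measured via RT-PCR with capillary electrophoresis, and activity was fitted in both directions relative to DMSO.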

[12] = ATG_ISRE_CIS: Attagene CIS-FACTORIAL HepG2 Assay for human Interferon Regulatory Factor 1 (IRF1) binding to an Interferon-Stimulated Response Element (ISRE) (AID 2282948); details: HepG2 ISRE cis-reporter (Attagene), mRNA transcription readout; actives raise or lower the signal
Method in brief: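 Endogenous transcription factor activity read as reporter transcript abundance via RT-PCR and capillary electrophoresis. HepG2 cells transiently transfected, 24 h chemical exposure. Gain or loss fitted against DMSO baseline.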

[13] = ATG_M_32_CIS: Attagene CIS-FACTORIAL HepG2 Assay for M32 Transcription Factor (Internal Marker) (AID 2282949); details: HepG2 Attagene cis-factorial M32 reporter, mRNA; actives raise or lower the signal;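 note: background control marker of the multiplexed CIS panel rather than a real target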
Method in brief: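 HepG2 transfectants (cis-regulated reporter transcription units) dosed 24 h. Reporter mRNA by RT-PCR plus CE, analysed as gain or loss relative to DMSO.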

[14] = ATG_M_06_CIS: Attagene CIS-FACTORIAL HepG2 Assay for M06 Transcription Factor (Internal Marker) (AID 2282950); details: HepG2 Attagene CIS-FACTORIAL M06 internal marker reporter; actives raise or lower the signal
Method in brief: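 Read-out is fluorescence of labelled reporter cDNA fragments resolved by capillary electrophoresis after RT-PCR. Cells: HepG2 carrying transfected cis-promoter reporter units, treated 24 h. Gain or loss of signal fitted relative to DMSO.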

[15] = target: Hypoxia-inducible factor 1-alpha (Homo sapiens) (UniProt Q16665); experiment: ATG_HIF1a_CIS: Attagene CIS-FACTORIAL HepG2 Assay for human Hypoxia Inducible Factor 1 (HIF1A) (AID 2282951); details: HepG2 Attagene cis-factorial HIF1a reporter transcription; actives raise or lower the signal
Method in brief: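 Measures endogenous transcription-factor activity through cis-regulated reporter mRNA in HepG2. Cells dosed 24 h; transcripts quantified by RT-PCR with 6-FAM-labelled products separated by capillary electrophoresis; DMSO serves as negative control.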

[16] = target: Hepatocyte nuclear factor 6 (Homo sapiens) (UniProt Q9UBC0); experiment: ATG_HNF6_CIS: Attagene CIS-FACTORIAL HepG2 Assay for human Hepatocyte Nuclear Factor 6 (HNF6) (AID 2282952); details: HepG2 Attagene cis-factorial HNF6 reporter transcription; actives raise or lower the signal
Method in brief: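 Endogenous transcription factor activity in human HepG2 liver cells was captured through cis-regulated reporter constructs. After 24 h treatment, reporter mRNA was measured by RT-PCR with capillary electrophoresis, and activity was fitted in both directions relative to DMSO.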

[17] = target: Heat shock factor protein 1 (Homo sapiens) (UniProt Q00613); experiment: ATG_HSE_CIS: Attagene CIS-FACTORIAL HepG2 Assay for human Heat Shock Transcription Factor 1 (HSE) (AID 2282953); details: HepG2 HSE cis-reporter, Attagene RNA transcription; actives raise or lower the signal
Method in brief: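 HepG2, transient MRTU transfection, cis-promoter reporters (endogenous TF activity). 24 h compound. RNA → oligo(dT) RT → PCR → 6-FAM primer extension → HpaI cut → CE. Bidirectional fit vs DMSO.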

[18] = ATG_MRE_CIS: Attagene CIS-FACTORIAL HepG2 Assay for human Metal Responsive Element (MRE) (AID 2282954); details: HepG2 MRE cis-reporter transcription, Attagene multiplex; actives raise or lower the signal
Method in brief: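 Cells were transfected with cis-promoter reporter transcription units, then dosed for 24 h. RNA was reverse-transcribed, amplified, fluorescently labelled and resolved by capillary electrophoresis, and activity was fitted in both directions relative to DMSO.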

[19] = ATG_GATA_CIS: Attagene CIS-FACTORIAL HepG2 Assay for human GATA Binding Protein (AID 2282944); details: HepG2 GATA cis-element reporter, Attagene multiplex mRNA; actives raise or lower the signal
Method in brief: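 Transient MRTU transfection, HepG2, 24 h compound exposure. Total RNA → oligo(dT) RT → PCR → 6-FAM primer extension → HpaI cut → CE. Bidirectional fit vs DMSO.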

[20] = ATG_EGR_CIS: Attagene CIS-FACTORIAL HepG2 Assay for human Early Growth Response 1 (EGR1) (AID 2282938); details: HepG2 Attagene CIS-FACTORIAL EGR reporter mRNA; actives raise or lower the signal
Method in brief: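 Endogenous TF activity in HepG2 liver cells was gauged through cis-promoter reporter constructs transiently transfected. After 24 h dosing, reporter mRNA was quantified by RT-PCR and capillary electrophoresis, and curves fitted in both directions versus DMSO.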

Measured: AC50

Transcription factor E2F1 (Homo sapiens), sequence (Q01094 whole entry, looked up): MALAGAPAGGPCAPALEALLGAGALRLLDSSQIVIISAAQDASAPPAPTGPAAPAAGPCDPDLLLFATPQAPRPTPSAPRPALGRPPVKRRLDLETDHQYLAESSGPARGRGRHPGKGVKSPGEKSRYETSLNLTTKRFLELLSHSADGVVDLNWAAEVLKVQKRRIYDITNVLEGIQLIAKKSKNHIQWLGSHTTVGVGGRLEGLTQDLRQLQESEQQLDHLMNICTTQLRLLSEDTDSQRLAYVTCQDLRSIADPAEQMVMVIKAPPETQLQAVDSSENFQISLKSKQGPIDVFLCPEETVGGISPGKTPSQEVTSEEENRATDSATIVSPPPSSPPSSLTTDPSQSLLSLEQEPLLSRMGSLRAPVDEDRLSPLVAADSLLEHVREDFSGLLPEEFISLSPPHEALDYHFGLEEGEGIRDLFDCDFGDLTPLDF
Hypoxia-inducible factor 1-alpha (Homo sapiens), sequence (Q16665 whole entry, looked up): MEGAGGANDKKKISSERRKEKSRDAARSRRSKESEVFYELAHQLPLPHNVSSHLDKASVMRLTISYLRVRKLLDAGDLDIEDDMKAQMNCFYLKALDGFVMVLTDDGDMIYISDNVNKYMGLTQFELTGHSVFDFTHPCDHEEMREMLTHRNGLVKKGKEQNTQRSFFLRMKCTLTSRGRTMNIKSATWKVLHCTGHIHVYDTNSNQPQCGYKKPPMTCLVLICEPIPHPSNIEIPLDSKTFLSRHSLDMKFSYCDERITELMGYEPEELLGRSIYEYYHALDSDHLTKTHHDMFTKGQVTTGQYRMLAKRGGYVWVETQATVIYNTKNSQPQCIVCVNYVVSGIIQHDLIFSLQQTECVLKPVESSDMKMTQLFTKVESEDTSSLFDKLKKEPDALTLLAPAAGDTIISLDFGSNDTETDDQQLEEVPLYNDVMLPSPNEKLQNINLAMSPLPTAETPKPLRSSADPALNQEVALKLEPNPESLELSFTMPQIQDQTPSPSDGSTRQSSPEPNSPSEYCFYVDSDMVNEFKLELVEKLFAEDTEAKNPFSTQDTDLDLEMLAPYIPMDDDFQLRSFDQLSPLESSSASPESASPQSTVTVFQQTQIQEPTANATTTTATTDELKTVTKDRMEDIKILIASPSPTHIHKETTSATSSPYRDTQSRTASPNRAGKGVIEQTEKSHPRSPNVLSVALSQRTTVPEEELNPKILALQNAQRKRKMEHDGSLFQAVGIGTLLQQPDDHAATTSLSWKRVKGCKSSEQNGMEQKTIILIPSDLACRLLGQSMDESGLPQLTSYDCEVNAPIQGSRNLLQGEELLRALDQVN
Hepatocyte nuclear factor 6 (Homo sapiens), sequence (Q9UBC0 whole entry, looked up): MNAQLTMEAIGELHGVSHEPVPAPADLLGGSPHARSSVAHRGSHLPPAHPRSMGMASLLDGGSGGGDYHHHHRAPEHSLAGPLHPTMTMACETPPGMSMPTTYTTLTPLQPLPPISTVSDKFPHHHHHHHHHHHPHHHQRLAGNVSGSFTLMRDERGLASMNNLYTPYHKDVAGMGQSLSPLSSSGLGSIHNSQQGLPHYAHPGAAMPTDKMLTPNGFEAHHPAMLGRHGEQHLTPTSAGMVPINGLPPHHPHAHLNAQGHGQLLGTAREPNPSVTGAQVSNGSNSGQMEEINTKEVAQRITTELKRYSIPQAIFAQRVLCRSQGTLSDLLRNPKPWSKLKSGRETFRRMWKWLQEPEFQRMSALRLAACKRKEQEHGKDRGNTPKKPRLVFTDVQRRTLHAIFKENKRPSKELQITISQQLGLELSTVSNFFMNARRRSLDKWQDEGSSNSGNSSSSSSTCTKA
Hepatocyte nuclear factor 3-beta (Homo sapiens), sequence (Q9Y261 whole entry, looked up): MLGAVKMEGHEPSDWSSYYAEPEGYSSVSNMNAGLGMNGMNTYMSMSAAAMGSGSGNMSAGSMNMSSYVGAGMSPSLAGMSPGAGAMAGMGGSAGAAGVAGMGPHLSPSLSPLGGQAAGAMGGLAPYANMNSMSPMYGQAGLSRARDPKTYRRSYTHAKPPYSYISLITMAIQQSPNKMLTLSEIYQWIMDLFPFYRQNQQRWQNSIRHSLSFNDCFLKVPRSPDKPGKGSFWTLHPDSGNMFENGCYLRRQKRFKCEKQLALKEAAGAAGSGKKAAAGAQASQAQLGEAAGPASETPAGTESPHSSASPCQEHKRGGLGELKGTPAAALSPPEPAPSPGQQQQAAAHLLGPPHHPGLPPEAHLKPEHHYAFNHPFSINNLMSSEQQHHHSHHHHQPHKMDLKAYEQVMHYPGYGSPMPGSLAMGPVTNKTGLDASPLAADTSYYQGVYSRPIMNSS
Bile acid receptor (Homo sapiens), sequence (Q96RI1 whole entry, looked up): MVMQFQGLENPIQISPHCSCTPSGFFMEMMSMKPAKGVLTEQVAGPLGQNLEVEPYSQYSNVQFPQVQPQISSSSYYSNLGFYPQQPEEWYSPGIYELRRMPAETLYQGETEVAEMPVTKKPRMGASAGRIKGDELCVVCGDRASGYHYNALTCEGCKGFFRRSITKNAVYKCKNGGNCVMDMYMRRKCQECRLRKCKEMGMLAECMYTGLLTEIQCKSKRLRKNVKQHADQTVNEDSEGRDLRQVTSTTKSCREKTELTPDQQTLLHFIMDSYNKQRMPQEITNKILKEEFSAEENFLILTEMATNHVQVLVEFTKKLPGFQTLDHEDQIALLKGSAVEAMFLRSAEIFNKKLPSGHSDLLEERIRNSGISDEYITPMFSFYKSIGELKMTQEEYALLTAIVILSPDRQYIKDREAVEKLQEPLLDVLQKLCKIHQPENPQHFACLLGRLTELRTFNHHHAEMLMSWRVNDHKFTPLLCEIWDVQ
Heat shock factor protein 1 (Homo sapiens), sequence (Q00613 whole entry, looked up): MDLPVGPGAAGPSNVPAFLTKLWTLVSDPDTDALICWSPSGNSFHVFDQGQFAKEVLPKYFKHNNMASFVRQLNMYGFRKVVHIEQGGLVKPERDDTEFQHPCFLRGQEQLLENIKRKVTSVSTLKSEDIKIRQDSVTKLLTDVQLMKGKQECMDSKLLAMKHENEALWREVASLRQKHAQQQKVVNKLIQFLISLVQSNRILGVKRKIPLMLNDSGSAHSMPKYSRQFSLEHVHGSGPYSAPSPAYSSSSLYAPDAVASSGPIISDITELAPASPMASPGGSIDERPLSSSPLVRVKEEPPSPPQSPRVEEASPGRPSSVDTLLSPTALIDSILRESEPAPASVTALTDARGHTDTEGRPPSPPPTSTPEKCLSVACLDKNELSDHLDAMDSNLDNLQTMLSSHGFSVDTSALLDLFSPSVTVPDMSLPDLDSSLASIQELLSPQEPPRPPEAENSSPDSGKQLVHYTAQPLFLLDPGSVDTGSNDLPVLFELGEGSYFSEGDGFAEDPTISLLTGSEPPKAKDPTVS

O=C(CBr)OCc1ccccc1
active: [5] 100 µM
not listed: [19] | [20]
inactive: all other assays above

O=c1[nH]c2ccccc2c(=O)o1
not listed: [20]
inactive: all other assays above

C/C(=N\NC(=O)Nc1cc(F)cc(F)c1)c1ncccc1C(=O)O
not listed: [5] | [17] | [19]
inactive: all other assays above

N#Cc1c(-c2ccc(Cl)cc2)[nH]c(C(F)(F)F)c1Br
active: [6] 19.8 µM | [12] 1 µM | [17] 47.3 µM | [18] 0.956 µM
not listed: [20]
inactive: all other assays above

CCOP(=S)(OCC)SCSc1ccc(Cl)cc1
active: [5] 4.21 µM
not listed: [16] | [19] | [20]
inactive: all other assays above

CCOP(=S)(NC(C)C)Oc1ccccc1C(=O)OC(C)C (stereo unspecified)
active: [10] 26.5 µM | [12] 41.7 µM | [18] 59.9 µM
not listed: [5] | [20]
inactive: all other assays above

Cc1ccc([N+](=O)[O-])cc1C
not listed: [11] | [16] | [17] | [20]
inactive: all other assays above

CC(=O)c1ccc(-c2ccccc2)cc1
not listed: [5] | [17] | [19]
inactive: all other assays above

O=C(O)C(F)(F)OC(F)(F)C(F)(F)OC(F)(F)C(=O)O
not listed: [5] | [20]
inactive: all other assays above

CO/N=C(/C(=O)OC)c1ccccc1COc1ccccc1C
active: [2] 100 µM | [5] 42.9 µM | [15] 100 µM | [17] 150 µM | [18] 100 µM
not listed: [16] | [19] | [20]
inactive: all other assays above

COP(=O)(CCC(=O)NCO)OC
not listed: [17] | [20]
inactive: all other assays above

O=S1(=O)OCC2C(CO1)C1(Cl)C(Cl)=C(Cl)C2(Cl)C1(Cl)Cl (stereo unspecified)
active: [2] 26.5 µM | [5] 1.84 µM | [9] 186 µM | [12] 100 µM | [17] 142 µM | [18] 163 µM
not listed: [19] | [20]
inactive: all other assays above

CN(C)C(=O)Cl
not listed: [5] | [10]
inactive: all other assays above

Nc1ccc(Sc2ccc(N)cc2)cc1
active: [15] 45.3 µM | [18] 77.3 µM
not listed: [5] | [16] | [19] | [20]
inactive: all other assays above

O=C(O)CF
not listed: [5] | [10] | [11] | [16] | [17]
inactive: all other assays above
